The results in this text go back to ChEMBL document CHEMBL3988442, “University of Dundee, Small-Polar-MMV Screening Library” (2021).

SMILES strings stand for the structures.

For this assay, the target named is AMP-activated protein kinase, AMPK (Homo sapiens) (UniProt P54646+O43741+P54619+Q9UGJ0+Q9Y478+Q13131+Q9UGI9). Description: AMP-dependent Kinase enzyme assay. An in vitro enzyme assay that detects ADP turnover that is directly proportional to AMPK activity. This uses naive AMPK that is activated during the assay with MK-8722. Format: functional. Details: scale not given: direction of the effect not stated beside the values. The following applies: 30 µM.
With `O=C(CCOc1ccccc1F)N1CCC(O)CC1`, the Percent Effect was 3.95%.
For `CN1CC2(CCN(C(=O)CCCOCc3ccccc3)C2)OC1=O` (centres undefined) the value was 9.85%.
Regarding `Clc1ccc(COCC2CCN(Cc3ccccn3)CC2)cc1`, the Percent Effect is 4.9%.
For `O=C(O)[C@H]1C[C@@H](C(=O)NCc2ccncc2)CN(Cc2ccccc2)C1`, the Percent Effect was -3%.
On to `Cc1noc(CCCC(=O)N2CCNC(=O)C2)n1`, for which the Percent Effect was -2.32%.
For `Cc1cccc(C(C)C)c1NC(=O)NCCN(C(C)C)C(C)C`, the Percent Effect was found to be 15.2%.
For `Cc1cc(C)c(C#N)c(NCCn2cnnc2C(C)C)n1` the value was 2.2%; for `CCOC(=O)C1(O)CCN(C(=O)Nc2cccc(CC)c2)CC1`, -6.62%.
The figure for `CSc1ccccc1NC(=O)c1ccc(N2CCOCC2)nn1` is -1.6%; for `CC(C)c1cc(C(=O)N[C@@H]2CC[C@@H](Oc3ccccc3)[C@@H]2O)on1` it is 16.6%; for `COCCN1C(=O)[C@H]2CC[C@@H]1CN(S(=O)(=O)c1cccc(Cl)c1)C2` it is 27.4%.
The figure for `CCOc1ccccc1C(C(=O)O)N(C)Cc1nnc(C)o1` (centres undefined) is 4.89%; for `Cc1cc(CC(C)NC(=O)c2n[nH]c3c2CCC3)n[nH]1` (centres undefined) it is 3.64%; for `CCc1csc(CNc2cc(C)nc(-c3cccnc3)n2)n1` it is 18.4%.
`Cc1nnc(C(C)N2CCN(Cc3noc(C(C)(C)C)n3)CC2)o1` (centres undefined): the Percent Effect is -8.02%.
For `O=C(NCc1nnnn1-c1ccccc1)c1ccc(C2CCCO2)s1` (centres undefined) the value was 1.57%; for `CC1(C)CC(C(=O)N2CCC3(CCC(=O)N(C4CC4)C3)CC2)CCO1` (centres undefined), -0.458%.
In the case of `CC(C)C(CCO)NC(=O)Nc1ccc(-c2csnn2)cc1` (centres undefined), the Percent Effect worked out at 13.2%.
The figure for `COCCOc1cccc(CNCc2ccc(-n3cncn3)nc2)c1` is 3.28%; for `CC(=O)c1ccc(-c2cnn(CC(=O)Nc3ccnn3C)c2)nc1` it is 6.15%.
`CN(CCCO)C(=O)c1ccc2c(c1)nc(N1CC[C@H](O)C1)n2C`: the Percent Effect is 6.47%.
The figure for `CCOc1ccc(NC(=O)NCCS(=O)(=O)CC)cc1C` is -0.616%.
For `CN(C)c1cccc(C(=O)Nc2cnn(Cc3ccccn3)c2)c1` the value was -43.1%.
Take `CC(C)c1ccc(/C=C/CC(=O)NC2CCS(=O)(=O)CC2)cc1`: the Percent Effect is -2.16%.
For `Cc1cc(C(=O)NCCC(=O)N2CCCc3ccccc32)no1` the value was -5.97%; for `COc1cc(C)c(S(=O)(=O)CC(=O)N(C)C2CC2)cc1OC`, 2.73%.
The figure for `Cc1cc(CN(C)C(=O)CNS(=O)(=O)c2cccs2)no1` is 7.18%; for `Cc1c(NC(=O)NC(C)CCO)cccc1OC1CCCC1` (centres undefined) it is -7.69%; for `Fc1ccccc1CN1CCC[C@@H](Cn2nnc(-c3cccs3)n2)C1` it is 5.25%.
The figure for `CC1CCCCN1C(=O)Cn1cnc(C#N)n1` (centres undefined) is -5.33%; for `CC1CN(c2ccccc2Cl)C(=O)CN1C(=O)c1c[nH]c(=O)c(Cl)c1` (centres undefined) it is 5.06%.
Consider `Cc1cc(CN(C)C(=O)Nc2ccccc2C)no1`, for which the Percent Effect is 9.79%.
Regarding `O=C(O)c1cn(CC2CCCN(c3nc4ccccc4s3)C2)nn1` (centres undefined), the Percent Effect is -1.06%.
For the molecule `O=C(COc1ccc(-n2cccn2)nn1)NC1CCCCC1`, the Percent Effect was -0.431%.
The figure for `CC(C)[C@@H]1CN(Cc2cnc3c(S(C)(=O)=O)cnn3c2)C[C@H]1N(C)C` is -8.81%; for `O=C(COC1CCCC1)NCc1ccc(O)c(F)c1` it is 8.07%; for `Cc1ccsc1C(CNC(=O)c1cc(=O)[nH]c(=O)[nH]1)N(C)C` (centres undefined) it is 3.78%.
For `CN(CCSc1nncn1CC(F)(F)F)c1ccccc1` the value was 8.89%; for `Cn1ccnc1C(O)c1ccccc1N1CCN(CC2CCCC2)CC1` (centres undefined), 16.2%.
